Consider 64 molecules from the antibiotic and cytotoxicity screens of Wong et al. (2023).

Molecules are shown by their SMILES. The campaign covered roughly 39,000 compounds. About 3,300 (8.5%) were called active. The sample holds actives, similar compounds and a random draw of the others, so the mix is not that of the screen.

The assay relates to HepG2. In words: cytotoxicity call (relative viability < 0.9). As to conditions: 10 µM.
`O=C(C[C@@H]1C[C@H]2c3cc(NC(=O)Nc4ccc(C(F)(F)F)cc4)ccc3O[C@H]2[C@H](CO)O1)NCCc1ccccc1`: the cytotoxicity call was “inactive”.
In the case of `C[C@@H]1CN([C@H](C)CO)C(=O)c2cc(NS(=O)(=O)c3ccc(Cl)cc3)ccc2O[C@@H](C)CCCCO[C@H]1CN(C)C(=O)Nc1ccc(C(F)(F)F)cc1`, the cytotoxicity call is “active”.
To `COc1ccc(NC(=O)Nc2ccc3c(c2)C(=O)N([C@H](C)CO)C[C@@H](C)[C@H](CN(C)S(C)(=O)=O)O3)cc1` belongs “active”.
Turning to `C[C@@H]1CN([C@@H](C)CO)C(=O)c2cc(NS(C)(=O)=O)ccc2O[C@@H]1CN(C)Cc1ccc(C(=O)O)cc1`, the cytotoxicity call was “inactive”.
In the case of `C[C@@H]1CCCCO[C@H](CN(C)Cc2ccccc2)[C@@H](C)CN([C@H](C)CO)C(=O)c2cc(NC(=O)Nc3cccc4ccccc34)ccc2O1`, the cytotoxicity call is “inactive”.
Regarding `C[C@@H]1CCCCO[C@@H](CN(C)S(=O)(=O)c2ccccc2)[C@@H](C)CN([C@@H](C)CO)C(=O)c2cc(NS(=O)(=O)c3cn(C)cn3)ccc2O1`, the cytotoxicity call is “inactive”.
Consider `C[C@@H]1CN([C@@H](C)CO)C(=O)Cc2cc(NC(=O)CCC(F)(F)F)ccc2O[C@@H]1CN(C)Cc1ccc(Cl)c(Cl)c1`, for which the cytotoxicity call was “active”.
On to `C[C@@H]1CN([C@H](C)CO)C(=O)c2cc(NC(=O)Nc3cccc4ccccc34)ccc2O[C@@H](C)CCCCO[C@@H]1CN(C)C(=O)C1CCCCC1`, for which the cytotoxicity call is “inactive”.
On to `C[C@@H]1CN([C@H](C)CO)C(=O)c2cc(NC(=O)Nc3ccc(C(F)(F)F)cc3)ccc2O[C@@H](C)CCCCO[C@@H]1CN(C)Cc1ccc(C(F)(F)F)cc1`, for which the cytotoxicity call was “inactive”.
As to `C[C@H]1CN([C@@H](C)CO)C(=O)c2cc(NC(=O)Nc3cccc4ccccc34)ccc2O[C@H]1CN(C)C(=O)Nc1cccc2ccccc12`, the cytotoxicity call was “inactive”.
Regarding `C[C@@H]1CCCCO[C@H](CN(C)Cc2ccc(Cl)c(Cl)c2)[C@H](C)CN([C@@H](C)CO)C(=O)c2cc(NC(=O)NC3CCCCC3)ccc2O1`, the cytotoxicity call was “inactive”.
Turning to `CCS(=O)(=O)NCC[C@H]1CC[C@H](NC(=O)C2CCOCC2)[C@H](CO)O1`, the cytotoxicity call was “inactive”.
`C[C@@H]1CCCCO[C@H](CN(C)C(=O)Cc2ccccc2)[C@@H](C)CN([C@H](C)CO)C(=O)c2cc(NS(=O)(=O)c3ccc(F)cc3)ccc2O1`: the cytotoxicity call is “inactive”.
On to `COC(=O)c1c(C(=O)OC)c2n(c(=O)c1-c1ccccc1)[C@@H]1c3ccccc3O[C@@](COCc3ccc(OC)cc3)([C@@H]1CO[Si](C)(C)C(C)(C)C)N2C`, for which the cytotoxicity call is “inactive”.
Consider `CC(C)(C)OC(=O)N1CCNC(=O)C1`, for which the cytotoxicity call was “inactive”.
Take `C[C@H](CO)N1C[C@H](C)[C@@H](CN(C)Cc2ccc(Cl)c(Cl)c2)OCCCC[C@H](C)Oc2ccc(NS(=O)(=O)c3ccccc3)cc2C1=O`: the cytotoxicity call is “active”.
For the molecule `C[C@H]1CN([C@@H](C)CO)C(=O)Cc2cc(NC(=O)CCCCCC(=O)Nc3ccccc3N)ccc2O[C@@H]1CN(C)C(=O)Nc1cccc2ccccc12`, the cytotoxicity call was “inactive”.
As for `COc1ccc(CN(C)C[C@H]2OCCCC[C@@H](C)Oc3ccc(NS(=O)(=O)c4ccc(F)cc4)cc3C(=O)N([C@H](C)CO)C[C@@H]2C)cc1`, the cytotoxicity call was “inactive”.
For the molecule `C[C@H]1CCCCO[C@@H](CN(C)Cc2ccncc2)[C@@H](C)CN([C@@H](C)CO)C(=O)c2cc(NS(C)(=O)=O)ccc2O1`, the cytotoxicity call was “inactive”.
As to `COc1ccc(S(=O)(=O)Nc2ccc3c(c2)C(=O)N([C@H](C)CO)C[C@H](C)[C@@H](CN(C)C(=O)Nc2cccc4ccccc24)OCCCC[C@@H](C)O3)cc1`, the cytotoxicity call is “inactive”.
With `C[C@@H]1CN([C@H](C)CO)C(=O)Cc2cc(NC(=O)Cn3cnnn3)ccc2O[C@H]1CN(C)Cc1ccc(Oc2ccccc2)cc1`, the cytotoxicity call was “inactive”.
As to `C[C@H]1CN([C@@H](C)CO)C(=O)c2cc(NC(=O)Nc3ccc(F)cc3)ccc2O[C@H]1CN(C)Cc1ccc(C(=O)Nc2ccccc2N)cc1`, the cytotoxicity call is “inactive”.
As for `COc1ccc([Si](C)(C)[C@@H]2[C@@H](CCn3cc([C@H](O)c4ccccc4)nn3)O[C@]3(C(=O)N(Cc4cccc(N5C(=O)c6cccc7cccc5c67)c4)c4ccccc43)[C@H]2C)cc1`, the cytotoxicity call is “inactive”.
For the molecule `C[C@H]1CN([C@@H](C)CO)C(=O)Cc2cc(NC(=O)Nc3ccc(F)cc3)ccc2O[C@H]1CN(C)CC1CCCCC1`, the cytotoxicity call is “active”.
In the case of `CC(C)NC(=O)N(C)C[C@@H]1Oc2ccc(NS(=O)(=O)c3ccc(Cl)cc3)cc2CC(=O)N([C@@H](C)CO)C[C@H]1C`, the cytotoxicity call was “inactive”.
Take `C[C@H](CO)N1C[C@H](C)[C@H](CN(C)S(=O)(=O)c2ccccc2)Oc2c(NS(=O)(=O)c3cccs3)cccc2C1=O`: the cytotoxicity call was “inactive”.
`COc1ccc(S(=O)(=O)N(C)C[C@H]2OCCCC[C@@H](C)Oc3ccc(NC(=O)Nc4ccc(F)cc4)cc3C(=O)N([C@H](C)CO)C[C@@H]2C)cc1`: the cytotoxicity call was “active”.
To `COc1ccc(S(=O)(=O)Nc2ccc3c(c2)C(=O)N([C@@H](C)CO)C[C@@H](C)[C@@H](CN(C)C(=O)Nc2c(C)noc2C)OCCCC[C@@H](C)O3)cc1` belongs “inactive”.
For `C[C@@H]1CN([C@H](C)CO)C(=O)c2cccc(NC(=O)C3CC3)c2O[C@H]1CN(C)Cc1ccc2c(c1)OCO2`, the cytotoxicity call is “inactive”.
For the molecule `C[C@@H]1CN([C@@H](C)CO)C(=O)Cc2cc(NC(=O)Nc3ccc(C(F)(F)F)cc3)ccc2O[C@H]1CN(C)C(=O)Nc1ccc(C(F)(F)F)cc1`, the cytotoxicity call is “active”.
On to `C[C@H]1CN([C@@H](C)CO)C(=O)c2cc(NC(=O)NC3CCCCC3)ccc2O[C@H]1CN(C)Cc1ccc(Oc2ccccc2)cc1`, for which the cytotoxicity call is “inactive”.
As to `C[C@@H]1CN([C@H](C)CO)C(=O)c2c(c3ccccc3n2C)-c2ccccc2CO[C@H]1CN(C)Cc1ccccc1`, the cytotoxicity call was “active”.
For `C[C@@H]1CCCCO[C@H](CN(C)Cc2ccc(C(=O)O)cc2)[C@H](C)CN([C@H](C)CO)C(=O)c2cc(NS(=O)(=O)c3ccc(Cl)cc3)ccc2O1`, the cytotoxicity call was “inactive”.
For `CC1CN(c2c(F)c(N)c3c(=O)c(C(=O)O)cn(C4CC4)c3c2F)CC(C)N1` (centres undefined), the cytotoxicity call was “inactive”.
On to `C[C@@H]1CN([C@@H](C)CO)S(=O)(=O)c2ccc(-c3ccc(F)cc3)cc2O[C@H]1CN(C)S(C)(=O)=O`, for which the cytotoxicity call is “inactive”.
Take `COc1ccc(CN(C)C[C@@H]2OCCCC[C@@H](C)Oc3ccc(NS(=O)(=O)c4ccc(C)cc4)cc3C(=O)N([C@H](C)CO)C[C@@H]2C)cc1`: the cytotoxicity call was “inactive”.
Consider `Cn1c(=O)cc(N2CCC[C@@H](N)C2)n(Cc2ccccc2C#N)c1=O`, for which the cytotoxicity call is “inactive”.
In the case of `C[C@@H]1CN([C@@H](C)CO)C(=O)c2cc(C#Cc3cccnc3)cnc2O[C@H]1CN(C)S(=O)(=O)c1ccccc1F`, the cytotoxicity call was “inactive”.
To `OCCC[C@@H](O)c1ccc(OCCO)cc1` belongs “inactive”.
To `Cc1ccc(S(=O)(=O)N(C)C[C@@H]2Oc3ncc(C#CCC(C)C)cc3C(=O)N([C@H](C)CO)C[C@H]2C)cc1` belongs “inactive”; to `C[C@H](CO)N1C[C@H](C)[C@H](CN(C)Cc2ccc(C(=O)O)cc2)OCCCC[C@H](C)Oc2ccc(NC(=O)NC3CCCCC3)cc2C1=O`, “inactive”; to `C[C@@H]1CCCCO[C@@H](CN(C)Cc2ccc(C(F)(F)F)cc2)[C@H](C)CN([C@@H](C)CO)C(=O)c2cc(NS(=O)(=O)c3cccs3)ccc2O1`, “inactive”.
For the molecule `CS(=O)(=O)N1CCn2cc(Cn3cccn3)nc2C1`, the cytotoxicity call is “inactive”.
With `COc1cccc(NC(=O)N[C@H]2CC[C@H](CC(=O)N3CCN(C)CC3)O[C@H]2CO)c1`, the cytotoxicity call is “inactive”.
To `Cc1cc(C(=O)Nc2cccc3c2O[C@H](CN(C)S(=O)(=O)c2c(C)noc2C)[C@H](C)CN([C@H](C)CO)C3=O)n(C)n1` belongs “inactive”.
To `O=C(C[C@@H]1CC[C@H](NC(=O)CN2CCOCC2)[C@H](CO)O1)NCc1cccc(F)c1` belongs “inactive”; to `C[C@@H]1CN([C@@H](C)CO)C(=O)Cc2cc(NC(=O)Cc3ccccc3)ccc2O[C@@H]1CN(C)Cc1ccc(-c2ccccc2)cc1`, “active”; to `C[C@@H]1CN([C@H](C)CO)C(=O)c2cccc(NC(=O)NC3CCCCC3)c2O[C@H]1CN(C)C(=O)Nc1ccc(C(F)(F)F)cc1`, “active”.
As to `COc1ccc(NC(=O)N(C)C[C@H]2OCCCC[C@H](C)Oc3ccc(NS(=O)(=O)c4ccc(OC)cc4)cc3C(=O)N([C@@H](C)CO)C[C@H]2C)cc1`, the cytotoxicity call is “inactive”.
`C[C@@H]1CCCCO[C@H](CN(C)Cc2ccc(Cl)c(Cl)c2)[C@@H](C)CN([C@@H](C)CO)C(=O)c2cc(NC(=O)Cc3ccccc3)ccc2O1`: the cytotoxicity call is “inactive”.
`C[C@@H]1CCCCO[C@@H](CN(C)C(=O)Nc2cccc3ccccc23)[C@H](C)CN([C@H](C)CO)C(=O)c2cc(NS(=O)(=O)c3cn(C)cn3)ccc2O1`: the cytotoxicity call was “inactive”.
For `C[C@@H]1CN([C@H](C)CO)C(=O)Cc2cc(NC(=O)CCCCCC(=O)Nc3ccccc3N)ccc2O[C@H]1CN(C)CC1CCCCC1`, the cytotoxicity call is “inactive”.
For `Cc1ccc(S(=O)(=O)N(C)C[C@@H]2Oc3cc(C#Cc4ccncc4)ccc3S(=O)(=O)N([C@H](C)CO)C[C@@H]2C)cc1`, the cytotoxicity call is “active”.
`Cc1ccc(S(=O)(=O)Nc2ccc3c(c2)C(=O)N([C@@H](C)CO)C[C@@H](C)[C@H](CN(C)CC2CCCCC2)OCCCC[C@@H](C)O3)cc1`: the cytotoxicity call is “inactive”.
With `C[C@@H]1CCCCO[C@@H](CN(C)C(=O)Nc2ccccc2)[C@H](C)CN([C@@H](C)CO)C(=O)c2cc(NS(=O)(=O)c3cccs3)ccc2O1`, the cytotoxicity call was “inactive”.
On to `COc1ccc(NC(=O)Nc2ccc3c(c2)C(=O)N([C@H](C)CO)C[C@@H](C)[C@@H](CN(C)Cc2ccc(C(F)(F)F)cc2)O3)cc1`, for which the cytotoxicity call is “inactive”.
Consider `CCn1c(=S)ccc2ccccc21`, for which the cytotoxicity call is “inactive”.
`C[C@H](CO)N1C[C@H](C)[C@@H](CN(C)C(=O)CCN2CCCCC2)Oc2ncc(C#Cc3ccccc3)cc2C1=O`: the cytotoxicity call was “inactive”.
Turning to `Cc1ccc(S(=O)(=O)Nc2ccc3c(c2)C(=O)N([C@@H](C)CO)C[C@H](C)[C@@H](CN(C)Cc2ccc(Cl)c(Cl)c2)OCCCC[C@H](C)O3)cc1`, the cytotoxicity call was “active”.
As for `COc1ccc(NC(=O)N(C)C[C@H]2Oc3ccc(NS(C)(=O)=O)cc3CC(=O)N([C@H](C)CO)C[C@H]2C)cc1`, the entry is “inactive”.
Turning to `Cc1ccc(S(=O)(=O)Nc2ccc3c(c2)C(=O)N([C@H](C)CO)C[C@@H](C)[C@H](CN(C)C(=O)Nc2ccc(F)cc2)OCCCC[C@@H](C)O3)cc1`, the cytotoxicity call is “active”.
For `C[C@@H]1CN([C@@H](C)CO)C(=O)Cc2cc(NC(=O)Cc3cn(C)c4ccccc34)ccc2O[C@H]1CN(C)Cc1ccc(Cl)c(Cl)c1`, the cytotoxicity call is “inactive”.
As for `C[C@@H]1CN([C@H](C)CO)C(=O)c2cc(NC(=O)Nc3ccc(C(F)(F)F)cc3)ccc2O[C@@H](C)CCCCO[C@H]1CN(C)Cc1ccc(Cl)c(Cl)c1`, the entry is “inactive”; as for `Cc1noc(C)c1S(=O)(=O)Nc1ccc2c(c1)C(=O)N([C@@H](C)CO)C[C@@H](C)[C@@H](CN(C)CC1CCCCC1)OCCCC[C@@H](C)O2`, “inactive”.
